TDP1 inh: TDP1 (human) enzyme inhibition; recombinant TDP1, AlphaScreen DNA substrate cleavage; AID 485290; 350,000 tested, 0.28% active; Potency, µM (titrated, usually from 130 µM), hits mostly inhibitors; also: nearly all actives have a fitted effect of over 40% in size
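Recombinant E. coli-expressed Tdp1 (1 nM) preincubated with compound 15 min at RT, then 5'-biotin/3'-phosphotyrosine-FITC DNA substrate (15 nM) added for 5 min. AlphaScreen beads (10 ug/ml) added, 10 min RT; tyrosine-FITC cleavage read as signal loss.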
DT40 TDP1 CPT: DT40-hTDP1 cell growth loss with CPT. chicken DT40 Tdp1-/-;hTDP1 cells + 20 nM CPT, ATP luminescence, 48 h. Potency, µM (highest dose often 46.2 µM), actives largely listed as inhibitors. 420,000 tested, 12% active. AID 686979; also: nearly all actives have a fitted effect of over 55% in size
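Cell growth measured by CellTiter-Glo luminescence after a minimum 48 h, 37 C compound exposure with 20 nM CPT in Tdp1-knockout DT40 cells stably expressing hTDP1, seeded 400/well; qHTS titration format.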
ClpP mod: qHTS Assay for Activators of ClpP; AID 651965, 2013; Potency, µM (titrated, usually from 57.5 µM); ATP-dependent Clp protease proteolytic subunit (Bacillus subtilis (strain 168)), P80244; 340,000 tested, 1.9% active; purified B. subtilis ClpP, FRET peptide cleavage, 20 min; active = well fitted falling curve with a large enough effect; inconclusive = small, poorly fitted or top-dose-only effect; inactive = no such curve, though single readings can be large or run the other way; also: the source files actives as falling curves though it sought activators and does not explain the sign; nearly all actives have a fitted effect of over 65% in size
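Buffer: 100 mM Tris/HCl pH8, 100 mM KCl, 0.05% low protease BSA, 2.5% glycerol, 0.01% Tween-20. ClpP 10 microg/mL final; 20 min RT; delta FRET normalized to ADEP and DMSO controls.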
TDP1 cell noCPT: qHTS for Inhibitors of human tyrosyl-DNA phosphodiesterase 1 (TDP1): qHTS in cells in absence of CPT; 420,000 tested, 15% active; Potency, µM (top dose mostly 46.2 µM), actives largely listed as inhibitors; AID 686978, 2013; DT40 Tdp1-/- hTDP1 cells, no CPT, ATP luminescence, 48 h; also: nearly all actives have a fitted effect of over 55% in size
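Readout: luminescence from CellTiter-Glo after 30 min in the dark at RT. Cells: DT40 Tdp1-/- with stable hTDP1, 400/well. Exposure: compounds alone, ≥48 hr, 37 °C.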
Of the large screens only hits and unclear results are named; the others gave an inactive call. An excerpt weighted towards active compounds, which were near 17% of everything screened. Unless noted, calls follow the shape of the dose curve; as a rule, active = well fitted curve in the direction sought with a large enough effect; inconclusive = small, poorly fitted or top-dose-only effect, or another doubt; inactive = no such curve, though single readings can be large; an effect the other way counts as inactive or inconclusive.

Cn1c(NCCN2CCCC2)nc2cc(-c3ccsc3)sc2c1=O	DT40 TDP1 CPT 21µM, ClpP mod inconclusive, TDP1 cell noCPT 15µM (no result: TDP1 inh)
Cn1nc(-c2ccccc2)c2ncc(C(F)(F)F)cc21	none (no result: ClpP mod)
CCOc1ccccc1CN1CCNC(=O)C1CC(=O)NCCCn1cccn1 (configuration not stated)	none
CN1CCCN(c2cc(-c3ccc4ccccc4c3)nc3ccnn23)CC1	DT40 TDP1 CPT 21µM, TDP1 cell noCPT 21µM (no result: TDP1 inh)
COc1cc(NC(=O)CCc2c(C)nc3c(-c4ccc(F)cc4)c(C)nn3c2C)cc(OC)c1OC	DT40 TDP1 CPT 5.2µM, TDP1 cell noCPT 6.5µM
COc1ccc(-c2nc(SCC(=O)Nc3ccc4c(c3)OCCO4)c(-c3ccc(C)cc3)[nH]2)cc1OC	DT40 TDP1 CPT inconclusive, ClpP mod inconclusive, TDP1 cell noCPT 18.4µM
CC(=O)n1c2c(c3ccccc31)OC(N)=C(C#N)C2c1cccc(Cl)c1Cl (configuration not stated)	DT40 TDP1 CPT 15µM, TDP1 cell noCPT 7.3µM
O=C(Nc1ccc(CN2CCOCC2)cc1)c1ccc(N2CCCC2)c([N+](=O)[O-])c1	DT40 TDP1 CPT inconclusive, TDP1 cell noCPT inconclusive (no result: ClpP mod)
CC1CCN(CCc2nc3cc(NC(=O)COc4ccc(Cl)cc4)ccc3n2C)CC1	DT40 TDP1 CPT inconclusive, TDP1 cell noCPT inconclusive
O=C(CSc1nnc(-c2ccccc2F)o1)N1CCNC1=O	none
COc1ccc(CCn2c(C)cc(C(=O)CN3C(=O)C(=O)N(Cc4ccco4)C3=O)c2C)cc1	DT40 TDP1 CPT 13µM, TDP1 cell noCPT 9.2µM
COc1ccc(-c2noc(CN3CCCC(OCc4ccccn4)C3)n2)cc1 (configuration not stated)	DT40 TDP1 CPT 16.4µM, TDP1 cell noCPT inconclusive
N#CCCN1CCN(C(=S)c2ccc(-c3ccc(Cl)c(Cl)c3)o2)CC1	DT40 TDP1 CPT 26µM, TDP1 cell noCPT inconclusive
CCCCOC(=O)c1ccc(NC(=O)c2ccccc2OC)cc1	DT40 TDP1 CPT 21µM, TDP1 cell noCPT inconclusive
O=C(Nc1ccccc1Cl)N1CCN(c2ccccn2)CC1	ClpP mod 22µM
Cc1cccc(-n2ncc3c2CCCC3NC(=O)CCN2Cc3ccccc3C2=O)c1C (configuration not stated)	DT40 TDP1 CPT inconclusive, TDP1 cell noCPT inconclusive
CC(=O)NC(CC(=O)OC(C)C(=O)Nc1ncc(Cl)cc1Cl)c1ccccc1 (configuration not stated)	none
Cc1ccc(N2C(=O)C(CN3CCCCC3)C2c2ccccc2)cc1 (configuration not stated)	DT40 TDP1 CPT inconclusive, ClpP mod 16µM, TDP1 cell noCPT 18µM
COc1ccc(C2N(C(=O)c3ccccc3)CCN2C(=O)c2ccc(C)cc2)cc1 (configuration not stated)	DT40 TDP1 CPT 29µM, TDP1 cell noCPT inconclusive
Cc1ccc(NC(=O)CCNC(=O)c2ccc(Br)cc2)nc1	none
Cc1ccc(C)c(N2CCN(C(=O)CN(C)S(=O)(=O)c3ccc4c(c3)CCC(=O)N4)CC2)c1	DT40 TDP1 CPT inconclusive, TDP1 cell noCPT 16µM
O=C(NCc1cccnc1)c1cc(Sc2ccc(F)cc2F)nc2ccccc12	DT40 TDP1 CPT 23µM, TDP1 cell noCPT 21µM
Clc1ccc(-n2c(SC/C=C/c3ccccc3)nnc2-c2cccnc2)cc1	DT40 TDP1 CPT 23.1µM, TDP1 cell noCPT inconclusive
COc1cccc(-c2nc(N3CCN(C)CC3)c3ccccc3n2)c1O	TDP1 cell noCPT 16µM (no result: ClpP mod)
Brc1ccc2c(ccc[n+]2CCc2ccccc2)c1	DT40 TDP1 CPT inconclusive, TDP1 cell noCPT inconclusive (no result: TDP1 inh)
CC(=O)N1CCc2cc(S(=O)(=O)CCC(=O)N3CCN(c4cccc(C)c4C)CC3)ccc21	DT40 TDP1 CPT 16µM, TDP1 cell noCPT 15µM
COc1cc(C2c3cc4c(cc3OC(C)(N3CCCC3)C2C)OCO4)cc(OC)c1OC (configuration not stated)	DT40 TDP1 CPT 1.2µM, TDP1 cell noCPT 1.2µM (no result: TDP1 inh)
C=C(CC1([C@@H](NP(=O)(c2ccccc2)c2ccccc2)[C@H]2C[C@@H]2CCCC)CC1)c1ccccc1	DT40 TDP1 CPT inconclusive, TDP1 cell noCPT inconclusive
O=C(CSc1nc2sc3c(c2c(=O)n1-c1ccccc1)CCCC3)NCc1ccco1	DT40 TDP1 CPT 15µM, ClpP mod inconclusive, TDP1 cell noCPT inconclusive
Cc1nn(-c2ccccn2)c2c1C(=O)CC(C)(C)C2Br (configuration not stated)	DT40 TDP1 CPT 16µM, TDP1 cell noCPT inconclusive
O=C(Nc1ccc(Nc2ccccc2)cc1)c1ccc(Cl)cc1[N+](=O)[O-]	DT40 TDP1 CPT 5.8µM, TDP1 cell noCPT 16µM (no result: TDP1 inh)
Cc1oc(-c2ccccc2NC(=O)C2CCC2)nc1CNC(=O)c1ccc2ccccc2c1	none (no result: TDP1 inh, ClpP mod)
CC(C)C1C(=O)N(Cc2cn(CC3CCCCC3)nn2)CCS(=O)(=O)N1Cc1ccc(-c2cccc(CO)c2)cc1 (configuration not stated)	DT40 TDP1 CPT 18µM, TDP1 cell noCPT 8.2µM (no result: TDP1 inh)
COc1cc(=O)n2c(c1C(=O)N(C)Cc1nonc1C)CCN(Cc1ccsc1)CC2	none (no result: TDP1 inh, ClpP mod)
Cc1nc(N2CCN(c3ccccn3)CC2)c2c(C)c(C(=O)Nc3ccc(F)cc3F)sc2n1	DT40 TDP1 CPT 16.4µM, TDP1 cell noCPT 13µM (no result: ClpP mod)
CCCCc1ccc(NC(=O)CSc2nc(=O)n(CCN(CC)CC)c3c2CCCC3)cc1	DT40 TDP1 CPT inconclusive, TDP1 cell noCPT 23µM
COc1ccc(C(=O)Nc2ccc(O)c3c(=O)cc(-c4cccc(Cl)c4)oc23)cc1	none (no result: TDP1 inh)
Cc1sc(-n2c(C)cc(/C=N/n3cnnc3)c2C)c(C#N)c1C	DT40 TDP1 CPT 16µM, TDP1 cell noCPT 21µM
CCCCN(C)C(=O)CSc1nc2ccccc2nc1Cc1ccc(C)cc1	DT40 TDP1 CPT inconclusive, TDP1 cell noCPT 16.4µM
O=S(=O)(Nc1cccc(-c2ccc(N3CCCCC3)nn2)c1)c1cccc(F)c1	none
O=C(COC(=O)COc1ccc(Cl)cc1Cl)NC1CCCC1	none
CCCN(CCC)c1nn2c(=O)c(C(=O)NCc3cc(Br)ccc3OC)cnc2s1	none
CCS(=O)(=O)N1CCC(C(=O)NCCC2=CCCCC2)CC1	none
COC(CNC(=O)c1cn(C)c2ccc(S(=O)(=O)N(C)C3CCCCC3)cc2c1=O)OC	TDP1 cell noCPT inconclusive (no result: ClpP mod)
O=C(C1=C[C@@H](C2CCCCC2)C[C@@H](OCc2ccc(CO)cc2)O1)N1CCN(Cc2ccccc2)CC1	DT40 TDP1 CPT 20.6µM, TDP1 cell noCPT 16.4µM
CCNC(=S)N1CCN(Cc2ccc3c(c2)OCO3)CC1	none
CCOc1cc(S(=O)(=O)NCCc2ccccc2C)c(OCC)cc1-n1cnnn1	ClpP mod 32µM
